Compound activity as filed in PubChem.
This is a sample that favours compounds with a hit; in the whole collection about 3.4% have one here.
PNC inhibitor: blocks assembly of the perinucleolar compartment; PC3M PTB-GFP, PNC prevalence imaging, 16 h; hits give low values; activity change (PNC), negative = inhibition, % at 10 µM; hit rate 3.1% among 140,000;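 active means readout at or below -70, meaning at least 70% loss of cells showing the perinucleolar compartment, a nuclear body marking cancer cells; inconclusive means readout between -30 and a set limit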
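PC3M cells stably expressing PTB-GFP, 750–1000 cells/well, treated 16 h at 37 °C with compound (23 nl of library stock), in duplicate. After paraformaldehyde fixation and Hoechst stain, imaged at 20x; PNC prevalence scored by image analysis.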
IMPase inh: cell-permeable inhibitors of inositol monophosphatase (IMPase); CHO-M1 cells, IP1 accumulation, HTRF TR-FRET ratio; inhibition (IP1 accumulation), % at 46.1 µM; 120,000 tested, under 10 active; active means well fitted curve in the direction sought with a large enough effect in the signal ratio, not every such curve was filed as active; inconclusive means small, poorly fitted or top-dose-only effect, or a change in a side signal; inactive means no such curve, though single readings can be large or run the other way; the % refers to the signal ratio;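 further: cells stimulated with carbachol in lithium chloride buffer; higher means more IMPase inhibition seen as more IP1 and lower FRET ratio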
Target sequence (P97697 whole entry, looked up): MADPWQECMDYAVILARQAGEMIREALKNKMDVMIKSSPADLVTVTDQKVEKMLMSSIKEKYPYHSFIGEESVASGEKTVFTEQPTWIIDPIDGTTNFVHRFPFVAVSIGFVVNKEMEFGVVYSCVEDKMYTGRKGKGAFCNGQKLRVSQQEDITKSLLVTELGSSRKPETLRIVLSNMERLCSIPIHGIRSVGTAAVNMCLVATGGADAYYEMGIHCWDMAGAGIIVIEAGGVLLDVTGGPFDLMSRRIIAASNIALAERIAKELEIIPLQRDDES
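Carbachol-driven Gq signalling in CHO-M1 cells (2000/well) generates IP1. Compounds that block IMPase raise IP1 and so reduce the FRET signal from Eu-anti-IP1 and d2-IP1 after a 10 min room-temperature lysis.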
NPSR antag: neuropeptide S receptor (human) antagonism, cAMP; CHO-NPSR cells, cAMP TR-FRET, antagonist mode; Potency, µM (top dose mostly 38.3 µM), actives largely listed as inhibitors; hit rate 1% among 220,000; AID 1461; further: nearly all actives have a fitted effect of over 50% in size
HTT cytoprotect: cytoprotection in Huntington HTT-Q103 PC12 cell model; Potency, µM (series often up to 56.4 µM), hits mostly activators; PC12 HTT-Q103 induced, cytoprotection, ATP luminescence, 40 h; hit rate 0.14% among 230,000; AID 1471; further: nearly all actives have a fitted effect of over 45% in size
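PC12 cells with ecdysone-inducible HTT exon 1 Q103-GFP, induced with 100 nM tebufenozide and co-treated with library compounds in a dose series (1536-well, 1500 cells/well). Cytoprotection read as ATP content by ATPlite luminescence.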
IMPase Li cell: IMPase inhibition in cells with lithium potentiation | CHO-M1 cells, IP1 TR-FRET (IP-One), carbachol + lithium | AID 1457 | hit rate 0.35% among 210,000 | Potency, µM (top dose mostly 59.4 µM), actives largely listed as inhibitors;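 further: IP1 builds up when IMPase is blocked and the TR-FRET signal falls; nearly all actives have a fitted effect of over 50% in size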
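Readout is a homogeneous TR-FRET IP1 immunoassay (Ex 320, Em 665 and 620), where raised cytosolic IP1 lowers signal. Cells were CHO-M1 treated 30 min at 37C with test compounds plus a little lithium; AC50 values came from Hill-equation fitting.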
HTT aggregate: reduces HttQ103-GFP aggregates in PC12 cells; Potency, µM (top dose mostly 46.1 µM), actives largely listed as inhibitors; PC12 HttQ103-GFP aggregates, Acumen cytometry, 40 h; hit rate 1.1% among 220,000; further: nearly all actives have a fitted effect of over 60% in size
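Huntingtin Q103 exon 1–GFP aggregates in induced PC12 cells (100 nM tebufenozide) were quantified by cytometry from lysates, with compounds dosed in titration.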
Of the large screens only hits and unclear results are named; the others gave an inactive call. Unless noted, the call rests on the fitted dose curve; in most records, active means well fitted curve in the direction sought with a large enough effect; inconclusive means small, poorly fitted or top-dose-only effect, or another doubt; inactive means no such curve, though single readings can be large; an effect the other way counts as inactive or inconclusive.

COc1ccc2nc(C)c(C(=O)OCCN(C)C)cc2c1	none (no result: IMPase Li cell)
O=C(O)/C=C/C(=O)NC1CCCCC1	PNC inhibitor inconclusive, HTT aggregate 3.5µM (no result: IMPase inh)
Cc1c(C(=O)N(C)Cc2ccccc2)oc2ccc(S(=O)(=O)N3CCCC3)cc12	NPSR antag inconclusive, HTT aggregate 11µM
Cc1cc(C)cc(NC(=S)NCCc2ccc(S(N)(=O)=O)cc2)c1	none (no result: IMPase inh)
Cc1ccccc1CNS(=O)(=O)c1ccc2c(c1)OCCO2	PNC inhibitor -119
COc1ccc(-n2c(-c3ccc(Br)cc3)c[n+]3c2SC(C)C3)cc1 (stereo not drawn)	HTT aggregate 10µM (no result: PNC inhibitor, IMPase inh, HTT cytoprotect)
C/C(=N\N=C(/N)c1nonc1N)c1ccc2c(c1)OCO2	none (no result: PNC inhibitor, IMPase inh, IMPase Li cell)
Nc1nc2ccccc2n1/N=C/c1ccc([N+](=O)[O-])s1	PNC inhibitor -83, HTT aggregate inconclusive (no result: IMPase inh)
Cc1cc(NC(=O)CSc2nc(-c3ccccc3)c(C#N)c(=O)[nH]2)no1	PNC inhibitor inconclusive, IMPase inh inconclusive, NPSR antag 7.9µM, IMPase Li cell 7.9µM
Oc1ccc(C=Nc2ccc(N3CCOCC3)cc2)c(O)c1	none
O=[N+]([O-])c1ccccc1CN1CCN(Cc2c[nH]c3ccccc23)CC1	HTT aggregate 8.9µM (no result: PNC inhibitor, IMPase inh)
CCc1ccc(-c2cc(C(=O)Nn3cnnc3)c3ccccc3n2)cc1	PNC inhibitor -82
COc1cccc([C@@H]2Oc3ccc(OC)cc3C(=O)[C@H]2OC(=O)NCCOc2ccccc2)c1	none (no result: PNC inhibitor, IMPase inh, NPSR antag, HTT aggregate)
Cc1ccc(-c2csc(N3CCC(NS(=O)(=O)c4ccc5c(c4)OCCO5)CC3)n2)cc1	NPSR antag inconclusive, HTT cytoprotect inconclusive, HTT aggregate 6.3µM
COc1ccc2c(C)cc(SCC#N)nc2c1	none
N#C/C(=N\Nc1cccc(Cl)c1)C(=O)c1ccccc1	PNC inhibitor inconclusive, HTT aggregate 3.5µM
COc1ccccc1NC(=O)CSc1c2c(nc3ccccc13)CCC2	HTT aggregate 35.5µM (no result: IMPase inh)
CC(=O)N1CCN(c2nc(CC(C)C)c3c(c2C#N)CCC3)CC1	PNC inhibitor inconclusive
COc1cc(NC(=O)CSc2c3c(nc4ccccc24)CCC3)cc(OC)c1OC	none (no result: IMPase Li cell)
COc1cccc(/C=N/NC(=O)Cn2cnc3c2c(=O)n(C)c(=O)n3C)c1	none (no result: PNC inhibitor, IMPase inh, IMPase Li cell)
COc1c(N2CCN(C(=S)Nc3ccc(F)cc3)C(C)C2)c(F)cc2c(=O)c(C(=O)O)cn(C3CC3)c12 (stereo not drawn)	none
Cc1cccc(NC(=O)Cn2cnc3sc(C)c(S(=O)(=O)N4CCC(C)CC4)c3c2=O)n1	PNC inhibitor -100
CC1=C(C(=O)Nc2cccc(F)c2)C(c2ccsc2)C2=C(CC(C)(C)CC2=O)N1 (stereo not drawn)	PNC inhibitor -81 (no result: IMPase inh)
C[N+](C)(CC#Cc1ccccc1)CC(=O)c1ccccc1	PNC inhibitor inconclusive (no result: IMPase inh)
Cc1ccc2oc3c(c(=O)c2c1)C(c1ccccc1F)N(CCCN1CCOCC1)C3=O (stereo not drawn)	none (no result: PNC inhibitor, NPSR antag, HTT cytoprotect, IMPase Li cell, HTT aggregate)
O=C(O)C1CC(=O)N(c2ccc(OCc3c(F)cccc3Cl)cc2)C1 (stereo not drawn)	PNC inhibitor -107.7
CCOC(=O)C1=C(C)NC(=S)NC1/C=C/c1ccccc1 (stereo not drawn)	PNC inhibitor -100
COc1ccc(CNC(=O)c2cccc(N(C)C)c2)cc1	PNC inhibitor -83
CC1C[C@@]2(NC(=O)NC2=O)C(C)CN1C (stereo partly drawn)	PNC inhibitor -100
Cc1ccc(CNS(=O)(=O)c2ccc3c(c2)OCCO3)cc1	PNC inhibitor -101 (no result: IMPase inh, HTT cytoprotect)
Cc1nn(C)cc1CN(C)C(=O)CCc1nnc(CCC2CCCCC2)o1	none (no result: PNC inhibitor, IMPase inh)
COc1cccc(-c2ccc3ncnc(NCCc4c[nH]c5ccc(OC)cc45)c3c2)c1	none (no result: PNC inhibitor, IMPase inh, NPSR antag, HTT aggregate)
COc1cccc2c1C(=O)CC(c1ccccc1)O2 (stereo not drawn)	none (no result: PNC inhibitor, NPSR antag, HTT aggregate)
COc1ccc(-n2c(-c3ccc(Br)cc3)c[n+]3c2CCCCC3)cc1	HTT aggregate 2.2µM (no result: PNC inhibitor, IMPase inh)
CCC(=Cc1ccc(CC)cn1)CC	none (no result: PNC inhibitor, IMPase inh, IMPase Li cell)
CC(=O)Nc1ccc(S(=O)(=O)N2CCN(CC(=O)N3CCOCC3)CC2)cc1	none (no result: PNC inhibitor, IMPase inh, IMPase Li cell)
